# Screening data deposited in PubChem BioAssay by National Center for Advancing Translational Sciences (NCATS).
# TrxR1 substrate: substrates of rat thioredoxin reductase 1; O89049; purified TrxR1 substrate turnover, NADPH consumption readout; Potency, µM (titrated, usually from 114 µM), for the others: top-dose activity change, negative = substrate turnover; actives 0.01% (n = 390,000); AID 588456; also: potency is read from the fitted curve at half-maximal effect; % is scaled to controls: 0 for no effect and ±100 for the full control effect; nearly all actives have a fitted effect of over 50% in size
#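 Rat TrxR1, dispensed at 90 nM, was prereduced with 400 uM NADPH (final) for 5 min at ~22 deg C, then incubated with compound 15 min before 400 uM selenite. A first-read NADPH fluorescence drop versus no-compound background flagged substrates.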
# GALK inhibitor: galactokinase (human) inhibition. P51570. Purified GALK, Kinase-Glo residual ATP luminescence. Potency, µM (highest dose often 57.5 µM), for the others: at the highest dose activity change, negative = inhibition, hits mostly inhibitors. actives 0.007% (n = 270,000); also: potency is read from the fitted curve at half-maximal effect; % is scaled to controls: 0 for no effect and ±100 for the full control effect
#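 Kinase-Glo Plus luminescence measured ATP left after a 1 h room-temperature reaction. The reaction used 5 nM GALK, 100 uM galactose and 35 uM ATP at pH 8.0 (20 mM HEPES, 5 mM MgCl2, 60 mM NaCl, 1 mM DTT, 0.01% BSA).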
# rTrxR1 inhibitor: blocks rat thioredoxin reductase 1; O89049; actives 1% (n = 390,000); recombinant rTrxR1, NADPH fluorescence consumption, selenite substrate; Potency, µM (highest dose often 114 µM), for the others: at the top dose activity change, negative = inhibition, hits mostly inhibitors; AID 588453; also: potency is read from the fitted curve at half-maximal effect; % is scaled to controls: 0 for no effect and ±100 for the full control effect; nearly all actives have a fitted effect of over 65% in size
#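 Rat TrxR1 (90 nM in the dispensed reagent) was pre-reduced with 400 uM NADPH for 5 min at room temperature, then incubated with compound for 15 min. After 400 uM selenite was added, NADPH fluorescence (Ex 340/Em 450 nm) was followed for 8 min.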
# Anesthetic bind: candidate novel general anesthetic via apoferritin binding; P02791; apoferritin/1-aminoanthracene competitive binding, fluorescence; Potency, µM (series often up to 77.5 µM), without a hit: at the top dose activity change, negative = displacement, most hits filed as inhibitors; actives 0.074% (n = 350,000); AID 485281; also: potency is read from the fitted curve at half-maximal effect; % is scaled to controls: 0 for no effect and ±100 for the full control effect; nearly all actives have a fitted effect of over 20% in size
# Target sequence (P02791 2-175 limits assumed): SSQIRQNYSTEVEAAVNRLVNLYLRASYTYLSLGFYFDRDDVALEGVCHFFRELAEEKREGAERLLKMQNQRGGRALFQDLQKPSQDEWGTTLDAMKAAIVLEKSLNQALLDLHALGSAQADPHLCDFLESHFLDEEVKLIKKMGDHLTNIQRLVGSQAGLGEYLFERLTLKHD
#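 10 uM apoferritin + 50% sat. 1-AMA, PBS; cpd 10 min RT; Ex380/Em535 endpoint; normalized to free probe vs complex; 4-param Hill fit; propofol titration as pos. ctrl.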
# PKM2 activator: activators of human pyruvate kinase M2; P14618; purified PKM2, Kinase-Glo ATP luminescence, activation; response scale: 0% is enzyme alone, no compound; Potency, µM (series often up to 57.5 µM), for inactives: top-dose activation, most hits filed as activators; actives 0.34% (n = 260,000); AID 1631; also: potency is read from the fitted curve at half-maximal effect; % is scaled to controls: 0 for no effect and ±100 for the full control effect; nearly all actives have a fitted effect of over 55% in size
#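 ATP formation by purified human PK-M2, quantified via coupled luciferase luminescence after 1 h at room temperature with 0.1 mM ADP and 0.5 mM PEP final.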
# mIDH1 inhibitor: human IDH1 R132H inhibition | O75874 | IDH1-R132H enzyme, NADPH consumption, diaphorase/resazurin fluorescence | Potency, µM (doses to about 76.6 µM), for the others: at the top dose activity change, negative = inhibition, most hits filed as inhibitors | actives 0.093% (n = 390,000); also: potency is read from the fitted curve at half-maximal effect; % is scaled to controls: 0 for no effect and ±100 for the full control effect; nearly all actives have a fitted effect of over 65% in size
# Target sequence (O75874 whole entry R132H, stated change not applied): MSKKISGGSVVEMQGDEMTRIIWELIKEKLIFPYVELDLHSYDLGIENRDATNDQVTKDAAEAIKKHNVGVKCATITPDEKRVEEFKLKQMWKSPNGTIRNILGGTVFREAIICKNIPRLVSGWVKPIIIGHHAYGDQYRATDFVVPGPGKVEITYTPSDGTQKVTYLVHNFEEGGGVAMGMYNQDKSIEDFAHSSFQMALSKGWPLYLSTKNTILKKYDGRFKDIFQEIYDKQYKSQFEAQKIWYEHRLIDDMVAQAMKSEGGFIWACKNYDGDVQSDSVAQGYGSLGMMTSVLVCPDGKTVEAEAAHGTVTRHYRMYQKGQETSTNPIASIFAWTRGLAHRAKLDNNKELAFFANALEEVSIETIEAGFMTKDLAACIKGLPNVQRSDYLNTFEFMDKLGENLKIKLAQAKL
#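 IDH1-R132H (0.5 ug/mL) preincubated 30 min with compound, then NADPH (0.016 mM) and alpha-KG (2 mM) added; 80 min at RT, pH 7.5. Remaining NADPH coupled via diaphorase/resazurin to fluorescence (540/590 nm); concentration-response curves normalized to no-enzyme control.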
# IDH1 autofl: autofluorescence interference, mutant IDH1 hit counter-screen. inhibition of signal, % at 51.2 µM. AID 623980. 750 tested, under 10 active. Resorufin detection reagent fluorescence interference, cell-free. shares compounds with mIDH1 inhibitor;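 also: 0% = wells with normal resorufin and full inhibition = wells lacking resorufin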
# IDH1 WT: inhibits human wild-type IDH1, mutant selectivity check | shares compounds with mIDH1 inhibitor | WT IDH1 enzyme, NADPH diaphorase/resazurin fluorescence | Potency, µM (doses to about 115 µM), without a hit: top-dose activity change, negative = inhibition, hits mostly inhibitors | actives 9% (n = 750) | AID 623995;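 also: potency is read from the fitted curve at half-maximal effect; 0% = full WT IDH1 enzyme control and full inhibition = no enzyme wells; nearly all actives have a fitted effect of over 55% in size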
# Target sequence (O75874 whole entry, looked up): as the sequence (O75874 whole entry R132H, stated change not applied) above, with H132R counted along it
# IDH1 R132H conf: inhibits human mutant IDH1 enzyme in cherrypick confirmation. shares compounds with mIDH1 inhibitor. IDH1 R132H enzyme, NADPH diaphorase/resazurin fluorescence. Potency, µM (doses to about 76.6 µM), without a hit: top-dose activity change, negative = inhibition, actives largely listed as inhibitors. actives 83% (n = 750); also: potency is read from the fitted curve at half-maximal effect; nearly all actives have a fitted effect of over 50% in size
# * marks the source's active call; other numbers are inactive results; ? = inconclusive; nt = not tested or not shown; [ ] = remark or other dose. Sampled rows, rich in hits. Any-hit rate of the full collection: about 1.3%. Calls follow the shape of the dose curve; as a rule, active = well fitted curve in the direction sought with a large enough effect; inconclusive = small, poorly fitted or top-dose-only effect, or another doubt; inactive = no such curve, though single readings can be large; an effect the other way counts as inactive or inconclusive.
SMILES,TrxR1 substrate,GALK inhibitor,rTrxR1 inhibitor,Anesthetic bind,PKM2 activator,mIDH1 inhibitor,IDH1 autofl,IDH1 WT,IDH1 R132H conf
Cc1cc(/C=C2\C=Cc3ccccc32)cc(C)c1N,-1%,nt,-9%,nt,nt,nt,nt,nt,nt
O=C(NC(Nc1nc2ccc([N+](=O)[O-])cc2s1)(C(F)(F)F)C(F)(F)F)c1cccnc1,-7%,0%,0%,-13%,-7%,?,6,-3%,13µM*
CN(CC(=O)O)c1ccc(/C=C/c2ccnc3ccccc23)cc1,-3%,nt,-1%,nt,nt,nt,nt,nt,nt
CCc1ccc(CN(C(=O)c2ccc(OC)cc2)C2CCS(=O)(=O)C2)cc1 (configuration not stated),0%,nt,6%,-11%,nt,0%,nt,nt,nt
O=C1NC[C@H](Cc2ccccc2)N(C[C@H]2CCCN2C[C@H](Cc2ccccc2)N2C[C@H](Cc3ccccc3)N(CCc3ccccc3)C(=O)C2=O)C1=O,-2%,nt,-13%,nt,nt,?,0,1%,28µM*
Cc1c2cc(O)c(=O)cc-2oc2cc(O)c(O)cc12,4%,0%,-9%,1%,?,0%,nt,nt,nt
CCCCC#Cc1nc(NC)c2ncn([C@@H]3O[C@H](CO)[C@@H](O)[C@H]3O)c2n1,0%[57.1 µM],nt,-4%[57.1 µM],nt,nt,nt,nt,nt,nt
CC1=C(C(=O)Nc2ccccc2C)C(c2cccnc2)n2nc(SCc3ccccc3F)nc2N1 (configuration not stated),0%,nt,19%,-11%,nt,-9%,nt,nt,nt
COc1ccc(C(=O)C[n+]2cccc3cc(Cl)ccc32)cc1,-4%,nt,19%,nt,nt,nt,nt,nt,nt
COC1=C(OC)C(=O)c2ccccc2C1=O,24%[57.1 µM],nt,12%[57.1 µM],nt,nt,nt,nt,nt,nt
CCNC(=O)NC(=O)C(C)OC(=O)c1oc2ccccc2c1CSC1CCCCC1 (configuration not stated),-1%,1%,5%,-3%,-2%,?,-1,0%,32µM*
COc1cc(CCC(=O)Nc2ccc(S(=O)(=O)N3CCOCC3)cc2)cc(OC)c1OC,6%,nt,12%,nt,nt,4%,nt,nt,nt
COc1ccc(NC2=C(c3ccccc3)C(=O)c3ccccc32)cc1Cl,4%,nt,17%,-22%,nt,?,-6,-1%,7.1µM*
COC(=O)[C@@]12CCCCN1[C@H](c1ccc(-c3ccc(OC)cc3)c(OC)c1)[C@@H]1C(=O)N(C)C(=O)[C@@H]12,5%,nt,-16%,nt,nt,35µM*,4,5%,5µM*
CCc1cc(=O)[nH]c(SCc2nc(-c3ccc(C(F)(F)F)cc3)no2)n1,3%[57.1 µM],nt,8%[57.1 µM],-1%,nt,-14%,nt,nt,nt
CCOc1ccc(NC(=O)C(C)Sc2nnc3cc(C)c4ccccc4n23)cc1 (configuration not stated),-3%,nt,14%,1%,nt,-5%,nt,nt,nt
CC(C)CCSc1nc(N2CCOCC2)c2c(c1C#N)CC(C)(C)OC2,-1%[57.1 µM],-2%,23%[57.1 µM],-8%,1%,16µM*,-10,11%,7.9µM*
CN(C)c1ccc(/C=C2\C=Cc3ccccc32)cc1[N+](=O)[O-],-11%,nt,-19%,nt,nt,nt,nt,nt,nt
COc1cc2c(NC3CCN(C)CC3)nc(N3CCCN(C)CC3)nc2cc1OCc1ccccc1,31%,nt,-18%,nt,nt,nt,nt,nt,nt
FC(F)(F)c1cccc(Nc2c3c(nc4ccc(Cl)cc24)CCC3)c1,-1%,nt,0%,?,nt,?,3,2%,?
Nc1cccc(/C=C2\C=Cc3ccccc32)c1,1%,nt,0%,nt,nt,nt,nt,nt,nt
Cc1ccc2nc3c(nc2c1C)C(O)=C3O,2%[57.1 µM],5%,8.9µM*,5%,-3%,?,-6,63%,45µM*
O=C(Oc1ccc2c(c1)O/C(=C\c1ccncc1)C2=O)c1ccccc1,-20%,-5%,?,93%,0%,52µM*,3,1%,35µM*
O=C(NC(Nc1nc2ccc([N+](=O)[O-])cc2s1)(C(F)(F)F)C(F)(F)F)c1ccccc1Cl,-17%,-3%,-19%,-14%,0%,?,9,-5%,22µM*
CCOc1ccccc1NC(=O)CCNS(=O)(=O)c1ccc2c(c1)CCN2C(=O)C1CC1,1%[57.1 µM],nt,23%[57.1 µM],4%,nt,-19%,nt,nt,nt
SMILES,TrxR1 substrate,GALK inhibitor,rTrxR1 inhibitor,Anesthetic bind,PKM2 activator,mIDH1 inhibitor,IDH1 autofl,IDH1 WT,IDH1 R132H conf
COc1ccc(NC(=O)CCc2c(C)nn(-c3ccc(N4CCCC4)nn3)c2C)cc1Cl,12%[57.1 µM],nt,30%[57.1 µM],-7%,nt,10%,nt,nt,nt
N#Cc1c2c(c(Nc3ccc(F)cc3)n3c1nc1ccccc13)CCCC2,-8%,nt,-5%,nt,nt,?,3,-1%,22µM*
COc1ccc(-c2n[nH]c3c2C(c2ccc(Cl)cc2Cl)NC3=O)cc1 (configuration not stated),-5%,nt,11%,-8%,nt,?,1,-9%,40µM*
COc1ccc(NC(=O)[C@@H]2CC=C[C@@H]3CCN(C4CC4)C(=O)[C@@H]32)cc1,5%,nt,9%,nt,nt,nt,nt,nt,nt
CCOc1ccc(-c2nc3ccc(-c4nc5ccc(N6CCN(C)CC6)cc5[nH]4)cc3[nH]2)cc1,nt,nt,nt,-15%,nt,nt,nt,nt,nt
O=C(NC1CCCCC1)N(Cc1nc2ccccc2c(=O)[nH]1)C1CCCCC1,3%,2%,-6%,-12%,-16%,0%,nt,nt,nt
Cc1cccc(-c2nc(C)c(CCNC(=O)C(=O)Nc3cccc(Cl)c3C)s2)c1,-2%[57.1 µM],nt,15%[57.1 µM],-10%,nt,-3%,nt,nt,nt
